Test [1] can be described thus: p53 stabilisation in HPV-positive human cells, imaging, p53-positive nuclei imaging, 24 h, 48 h (AID 1508601). The following applies: 24/48 h.
The target in test [2] is Cellular tumor antigen p53 (Homo sapiens) (UniProt P04637). The description is as above. The following applies: 24/48 h, stronger effect = higher value.
Setting [3] is: measured here: cell number at 24 h, Library stock concentration: 80 uM.
Setting [4] is: measured here: cell number at 24 h, Library stock concentration: 400 uM.
The mark [5] stands for this setting: measured here: cell number at 24 h, Library stock concentration: 2 mM.
Where [6] appears, read: measured here: cell number at 24 h, Library stock concentration: 10 mM.
The mark [7] stands for this setting: measured here: cell number at 24 h, concentration not given here.
[8] abbreviates: measured here: cell number at 48 h, Library stock concentration: 80 uM.
[9] abbreviates: measured here: cell number at 48 h, Library stock concentration: 400 uM.
The mark [10] stands for this setting: measured here: cell number at 48 h, Library stock concentration: 2 mM.
The mark [11] stands for this setting: measured here: cell number at 48 h, Library stock concentration: 10 mM.
Where [12] appears, read: measured here: cell number at 48 h, concentration not given here.
[13] abbreviates: Library stock concentration: 80 uM.
[14] abbreviates: Library stock concentration: 400 uM.
[15] abbreviates: Library stock concentration: 2 mM.
The mark [16] stands for this setting: Library stock concentration: 10 mM.
Setting [17] is: measured here: p53 positive nuclei at 24 h, Library stock concentration: 80 uM.
The mark [18] stands for this setting: measured here: p53 positive nuclei at 24 h, Library stock concentration: 400 uM.
The mark [19] stands for this setting: measured here: p53 positive nuclei at 24 h, Library stock concentration: 2 mM.
The mark [20] stands for this setting: measured here: p53 positive nuclei at 24 h, Library stock concentration: 10 mM.
[21] abbreviates: measured here: p53 positive nuclei at 24 h, concentration not given here.

The structures appear in SMILES notation. Where “and” joins values, the source holds several entries; their conditions need not be identical. Equal values may be shown once. The whole screen tested about 5,700 compounds, of which about 85 (1%) were called active. Rule as the data show it: active = p53-positive nuclei above about 36% (passing the limit was not always enough); inactive = the rest. The list comes from a sample in which actives are over-represented; it also holds similar structures and randomly drawn compounds. Some structures have more than one record in an assay (separate samples or runs), and their calls can disagree.

Sequence of Cellular tumor antigen p53 (Homo sapiens) (P04637 whole entry, looked up): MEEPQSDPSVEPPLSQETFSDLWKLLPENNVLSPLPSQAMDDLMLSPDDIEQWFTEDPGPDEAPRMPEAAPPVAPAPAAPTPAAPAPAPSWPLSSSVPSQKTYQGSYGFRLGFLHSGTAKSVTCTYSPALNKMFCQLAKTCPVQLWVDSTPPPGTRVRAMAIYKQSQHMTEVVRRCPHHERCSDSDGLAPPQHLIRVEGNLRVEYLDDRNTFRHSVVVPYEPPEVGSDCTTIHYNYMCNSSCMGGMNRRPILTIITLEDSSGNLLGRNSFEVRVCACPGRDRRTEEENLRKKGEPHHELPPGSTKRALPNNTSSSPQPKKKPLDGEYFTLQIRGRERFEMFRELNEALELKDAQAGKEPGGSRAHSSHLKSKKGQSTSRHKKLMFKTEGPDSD

Take `O=C(CCCCCCC(=O)Nc1ccccc1)NO`: the nuclei count, normalised in test [1] (setting [3]) is 112%; in test [1] (setting [4]), 108% and 112%; in test [1] (setting [5]), 91.7% and 119%; in test [1] (measured here: cell number at 24 h, Library stock concentration: 3.33 mM), 78.1%; in test [1] (setting [6]) it was 48.6% and 60.7%; in test [1] (setting [7]), 97.6%. In addition, the nuclei count, normalised is 108% and 95.5% in test [1] (setting [8]); 95.7% and 94.9% in test [1] (setting [9]); 94.4% and 101% in test [1] (setting [10]); 74.5% in test [1] (measured here: cell number at 48 h, Library stock concentration: 3.33 mM); 30.2% and 39.7% in test [1] (setting [11]); 95.7% in test [1] (setting [12]). For the same molecule, the p53-positive nuclei, normalised was 0.114% (inactive) and -0.578% (inactive) in test [2] (setting [13]); -0.0686% (inactive) and -0.456% (inactive) in test [2] (setting [14]); 1.4% (inactive) and -0.595% (inactive) in test [2] (setting [15]); 4.65% (inactive) in test [2] (Library stock concentration: 3.33 mM); 53.5% (active) and 27.2% (inactive) in test [2] (setting [16]); 0.0822% (inactive) in test [2] (concentration not given here). Moreover, the p53-positive nuclei, normalised in test [2] (setting [17]) was 0.178% and -0.162%; in test [2] (setting [18]), -0.0144% and -0.0685%; in test [2] (setting [19]), 2.42% and 0.0577%; in test [2] (measured here: p53 positive nuclei at 24 h, Library stock concentration: 3.33 mM), 8.5%; in test [2] (setting [20]), 65.2% and 32.1%; in test [2] (setting [21]), 0.00812%.
`Cc1ccc(NC(=O)CCCCCC(=O)Nc2ccccc2N)cc1`: the results for the nuclei count, normalised in test [1] (setting [7]) and in test [1] (setting [12]) were 111% and 104%, respectively. Further, the p53-positive nuclei, normalised in test [2] (concentration not given here) is -0.139% (inactive); in test [2] (setting [21]), -0.0721%.
Take `Nc1ccccc1NC(=O)CCCCCCC(=O)Nc1ccccc1`: the nuclei count, normalised in test [1] (setting [7]) turned out to be 102%; in test [1] (setting [12]), 99.7%. Moreover, the p53-positive nuclei, normalised in test [2] (concentration not given here) was -0.185% (inactive); in test [2] (setting [21]), -0.135%.
Consider `O=C(Nc1ccc2nccnc2c1)c1csc(Cc2ccccc2)n1`, for which the nuclei count, normalised stood at 101% in test [1] (setting [7]) and 102% in test [1] (setting [12]). Further, the figures for the p53-positive nuclei, normalised in test [2] (concentration not given here) and in test [2] (setting [21]) were 0.478% (inactive) and 0.426%, respectively.
As to `O=C(O)CCCCCCCCCCCNC(=O)NC12CC3CC(CC(C3)C1)C2`, the nuclei count, normalised in test [1] (measured here: cell number at 24 h, Library stock concentration: 46 uM) came to 111%; in test [1] (measured here: cell number at 24 h, Library stock concentration: 278 uM), 105%; in test [1] (measured here: cell number at 24 h, Library stock concentration: 1.67 mM), 106%; in test [1] (setting [6]), 101%; in test [1] (setting [7]), 106%; in test [1] (measured here: cell number at 48 h, Library stock concentration: 46 uM), 111%. The nuclei count, normalised in test [1] (measured here: cell number at 48 h, Library stock concentration: 278 uM) was 105%; in test [1] (measured here: cell number at 48 h, Library stock concentration: 1.67 mM), 103%; in test [1] (setting [11]), 101%; in test [1] (setting [12]), 113%. Moreover, the p53-positive nuclei, normalised was -0.188% (inactive) in test [2] (Library stock concentration: 46 uM); 0.036% (inactive) in test [2] (Library stock concentration: 278 uM); 0.0433% (inactive) in test [2] (Library stock concentration: 1.67 mM); 0.0468% (inactive) in test [2] (setting [16]); -0.166% (inactive) in test [2] (concentration not given here); -0.135% in test [2] (measured here: p53 positive nuclei at 24 h, Library stock concentration: 46 uM). The p53-positive nuclei, normalised was -0.135% in test [2] (measured here: p53 positive nuclei at 24 h, Library stock concentration: 278 uM); 0.0415% in test [2] (measured here: p53 positive nuclei at 24 h, Library stock concentration: 1.67 mM); -0.0737% in test [2] (setting [20]); -0.144% in test [2] (setting [21]).
On to `COC(=O)C=CC(=O)N(O)CCCCNCc1ccc(COC(=O)Nc2cccc3ccccc23)cc1`, for which the nuclei count, normalised in test [1] (setting [3]) turned out to be 119%; in test [1] (setting [4]), 118%; in test [1] (setting [5]) it was 116%; in test [1] (setting [6]), 97.3%; in test [1] (setting [8]), 112%; in test [1] (setting [9]), 113%. Besides, the nuclei count, normalised in test [1] (setting [10]) was 110%; in test [1] (setting [11]), 92.8%. The p53-positive nuclei, normalised in test [2] (setting [13]) is -0.786% (inactive); in test [2] (setting [14]), -0.552% (inactive); in test [2] (setting [15]) it was -0.616% (inactive); in test [2] (setting [16]), -0.57% (inactive); in test [2] (setting [17]), -0.122%; in test [2] (setting [18]), -0.0743%. In addition, the p53-positive nuclei, normalised is -0.0278% in test [2] (setting [19]) and -0.0473% in test [2] (setting [20]).

These data come from PubChem BioAssay AID1508601 (ICCB-Longwood Screening Facility, Harvard Medical School, 2020).
